Assay outcomes as filed in PubChem BioAssay.
Hits are enriched below; roughly 12% of the tested compounds scored in any of these assays.
SARS PLP yeast: inhibitors of SARS-CoV papain-like protease in yeast. 0.19% of 330,000 active. S. cerevisiae expressing SARS-CoV PLpro, growth rescue. AID 485353. Potency, µM (top dose mostly 32.9 µM), without a hit: at the top dose activity, positive = growth rescue, usual class: activators; calls by dose curve; note: 0% is about no effect; nearly all actives have a fitted effect of over 55% in size
Sm TGR inh: S. mansoni TGR enzyme inhibition; 3% of 360,000 active; Potency, µM (doses to about 114 µM), without a hit: at the top dose activity change, negative = inhibition, hits mostly inhibitors; purified TGR, DTNB reduction, TNB absorbance 405 nm; Q962Y6; AID 485364; note: % is set by controls: 0 for no effect and ±100 for the full control effect; nearly all actives have a fitted effect of over 60% in size
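First, TGR (20 nM dispensed) and NADPH were mixed with compound. Second, a 15 min room-temperature incubation followed. Third, further NADPH and then DTNB were added to start the reaction. Finally, TNB absorbance was monitored kinetically.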
Pf growth 48h: P. falciparum growth inhibition at 48 hours (one generation); 5.9% of 310,000 active; P. falciparum luciferase growth in erythrocytes, 48 h; AID 504832; Potency, µM (series often up to 28.7 µM), for inactives: at the highest dose activity change, negative = inhibition, hits mostly inhibitors; note: % is set by controls: 0 for no effect and ±100 for the full control effect
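Erythrocytes infected with P. falciparum carrying an integrated firefly luciferase reporter (2% hematocrit, 0.1% parasitemia final) were exposed to compounds in RPMI 1640 with 0.5% Albumax at 37 C, 5% CO2. Growth inhibition was scored as reduced luminescence.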
Pf growth 96h: inhibits malaria parasite growth, 96 h | P. falciparum luciferase reporter growth, 96 h | Potency, µM (top dose mostly 28.7 µM), for the others: at the highest dose activity change, negative = inhibition, usual class: inhibitors | 6.9% of 320,000 active; note: % is set by controls: 0 for no effect and ±100 for the full control effect
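Readout is luminescence from an integrated firefly luciferase in P. falciparum. Red cells, 2% hematocrit and 0.05% parasitemia final, were cultured with compound through two parasite generations (96 hours) at 37 C, 5% CO2.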
Numbers without * were called inactive. Unless noted, calls come from the whole dose curve; as a rule, active = well fitted curve in the direction sought with a large enough effect; inconclusive = small, poorly fitted or top-dose-only effect, or another doubt; inactive = no such curve, though single readings can be large; an effect the other way counts as inactive or inconclusive. Potency is the fitted concentration of half-maximal effect.

How did COc1cc(NC(=O)c2cc3c(=O)oc4ccc(C)cc4c3s2)cc(OC)c1OC do in these assays?
Sm TGR inh: 5%

How did COc1ccc(N=C2NN=C(c3c(C)[nH]c4ccccc34)CS2)cc1 do in these assays?
SARS PLP yeast: 5%; Sm TGR inh: 0%; Pf growth 48h: inconclusive; Pf growth 96h: inconclusive

How did O=c1[nH]c2ccccc2n1C1CCCCC1 do in these assays?
SARS PLP yeast: -2%; Sm TGR inh: 10%; Pf growth 96h: -7%

How did CCOc1ccc2[nH]c(=O)c(C(c3nnnn3Cc3ccco3)N3CCN(C)CC3)cc2c1 (stereo not drawn) do in these assays?
SARS PLP yeast: -5%; Sm TGR inh: inconclusive; Pf growth 48h: inconclusive; Pf growth 96h: inconclusive

What do the screens show for `COc1ccc(CCNC(=O)c2ccc(CNS(=O)(=O)c3ccc(C(C)(C)C)cc3)cc2)cc1OC`?
SARS PLP yeast: -19%; Sm TGR inh: -3%; Pf growth 48h: inconclusive; Pf growth 96h: 13µM*

Results for CC1CCc2c(sc(NC(=O)C3c4ccccc4Oc4ccccc43)c2C(N)=O)C1 (stereo not drawn) ?
SARS PLP yeast: 19%; Sm TGR inh: -7%; Pf growth 48h: inconclusive; Pf growth 96h: 6.6µM*

What do the screens show for `OC(COC(c1ccc(Cl)cc1)c1ccc(Cl)cc1)CN1CCc2ccccc2C1` (stereo not drawn)?
SARS PLP yeast: -37%; Sm TGR inh: 3%; Pf growth 48h: inconclusive; Pf growth 96h: 2.6µM*

What do the screens show for `Cc1ccc(S(=O)(=O)N2C[C@@H]3CCCC[C@@H]3[C@@H](C)[C@H]2c2cn(Cc3ccccc3)c3ncccc23)cc1`?
SARS PLP yeast: -6%

Results for Cc1ccc(-c2cc(C(=O)NCCCn3ccnc3)no2)cc1 ?
SARS PLP yeast: 1%; Sm TGR inh: 5%; Pf growth 48h: -19%; Pf growth 96h: 3%

Results for CC(=O)c1ccc(NC(=O)CCc2c(C)nc3cc(-c4ccc(Cl)cc4)nn3c2C)cc1 ?
Sm TGR inh: -3%

What do the screens show for `COc1ccccc1CNC(=O)c1oc2ccc(S(=O)(=O)N3CCCCC3)cc2c1C`?
Sm TGR inh: 6%

Results for O=C(NCCc1ccccc1)c1cc(-c2ccccc2)nc2n[nH]c(-c3ccccc3)c12 ?
Sm TGR inh: 12%

What do the screens show for `COCCCN1C(=O)N(c2ccc(F)cc2)C(=O)C1CC(=O)Nc1ccc(OC)cc1` (stereo not drawn)?
SARS PLP yeast: -1%; Sm TGR inh: -17%; Pf growth 48h: 20%; Pf growth 96h: 18%

How did O=C(CSc1ccc2nnc(CCNS(=O)(=O)c3ccccc3)n2n1)Nc1ccccc1C(F)(F)F do in these assays?
Sm TGR inh: -12%

What do the screens show for `COc1cccc(NC(=O)CN(C)C(=O)/C=C/c2cn(Cc3ccccc3)nc2-c2cccnc2)c1`?
SARS PLP yeast: 4%; Sm TGR inh: 9%; Pf growth 48h: inconclusive; Pf growth 96h: inconclusive

Results for CN(C)C(=O)CCc1ccc2c3c([nH]c2c1)[C@]1(CCC2CCCC2)[C@@H](C(=O)N2CCOCC2)C[C@H](CC(=O)NCCN2CCOCC2)C(=O)N1CC3 ?
SARS PLP yeast: -11%

How did CCN1CCN(CC(O)COC(c2ccccc2)c2ccccc2C)CC1 (stereo not drawn) do in these assays?
SARS PLP yeast: 0%; Sm TGR inh: -1%; Pf growth 48h: 0%; Pf growth 96h: -33%

Results for Cc1cc(S(=O)(=O)N2CCOCC2)ccc1OCC(=O)NCc1ccco1 ?
SARS PLP yeast: -1%; Sm TGR inh: -9%; Pf growth 48h: -8%; Pf growth 96h: 3%

What do the screens show for `O=C(NCc1ccco1)/C(=C/C=C/c1ccccc1)NC(=O)c1ccco1`?
SARS PLP yeast: -2%; Sm TGR inh: 25µM*; Pf growth 48h: -1%; Pf growth 96h: inconclusive

How did CC(C)(C)c1cc(C(=O)NNc2cc(C(F)(F)F)ccc2Cl)n(Cc2ccccc2)n1 do in these assays?
SARS PLP yeast: -2%; Sm TGR inh: 0%; Pf growth 48h: 13µM*; Pf growth 96h: 12µM*

Results for O=C(Nc1ccccc1)c1cccnc1NCCc1ccccc1 ?
SARS PLP yeast: -12%; Sm TGR inh: 3%; Pf growth 48h: -13%; Pf growth 96h: inconclusive

Results for COc1ccc(C(C)=O)c2c(O)cccc12 ?
SARS PLP yeast: -1%; Sm TGR inh: -23%; Pf growth 48h: inconclusive; Pf growth 96h: -16%

What do the screens show for `COc1ccc(/C=C/C(=O)O)cc1S(=O)(=O)NCc1ccco1`?
SARS PLP yeast: 0%; Sm TGR inh: inconclusive; Pf growth 48h: 39%; Pf growth 96h: -6%

What do the screens show for `CCCCn1c(CCC(=O)O)ccc1-c1cccs1`?
SARS PLP yeast: -7%; Sm TGR inh: 8.9µM*; Pf growth 48h: 5%; Pf growth 96h: inconclusive

What do the screens show for `O=C(c1ccc2c3c(cccc13)CC2)C1CCCN(C(=O)c2ccc(=O)[nH]c2)C1` (stereo not drawn)?
SARS PLP yeast: 0%; Sm TGR inh: 40µM*; Pf growth 48h: -10%; Pf growth 96h: inconclusive

What do the screens show for `C=CCOc1ccccc1CN1CCCC(CCC(=O)N(C)CCc2ccccn2)C1` (stereo not drawn)?
SARS PLP yeast: -1%; Sm TGR inh: -11%; Pf growth 48h: -4%; Pf growth 96h: 12µM*

What do the screens show for `CC(C)(C)OC(=O)CN1C(=O)C(Sc2n[nH]c(-c3ccccc3)n2)CCc2ccccc21` (stereo not drawn)?
SARS PLP yeast: -17%; Sm TGR inh: -2%; Pf growth 48h: inconclusive; Pf growth 96h: 1.5µM*

What do the screens show for `NS(=O)(=O)c1ccc2c(c1)C(=NO)c1cc(S(N)(=O)=O)ccc1-2`?
SARS PLP yeast: 7%; Sm TGR inh: 3%; Pf growth 48h: 6%; Pf growth 96h: -26%

What do the screens show for `O=C(CCl)Nc1cccc(S(=O)(=O)N2CCCCCC2)c1`?
SARS PLP yeast: 29%; Sm TGR inh: 11µM*; Pf growth 48h: 6.6µM*; Pf growth 96h: 5.2µM*

What do the screens show for `COc1cc(NC(=O)CSc2ccc(-c3sc(-c4ccccc4)nc3C)nn2)cc(OC)c1`?
Sm TGR inh: 4%

How did COc1ccc2[nH]c(C)c(CCNc3ccc(C(F)(F)F)cc3[N+](=O)[O-])c2c1 do in these assays?
SARS PLP yeast: -16%; Sm TGR inh: -4%; Pf growth 48h: inconclusive; Pf growth 96h: 15µM*

Results for Cc1ccc(CNC(=O)c2ccc(Cl)c(S(=O)(=O)N3CCCCC3)c2)cc1 ?
SARS PLP yeast: 4%; Sm TGR inh: 0%; Pf growth 48h: inconclusive; Pf growth 96h: inconclusive

How did Cc1ccc(N2CSC3=C(C#N)C(c4cccs4)CC(=O)N3C2)cc1 (stereo not drawn) do in these assays?
SARS PLP yeast: 4%; Sm TGR inh: -22%; Pf growth 96h: 15µM*

What do the screens show for `COC(=O)CSc1nc2sc3c(c2c(=O)n1-c1ccccc1)CCN(C)C3`?
SARS PLP yeast: 5%; Sm TGR inh: 35µM*; Pf growth 48h: inconclusive

Results for CCC(C)NC(=O)c1sc2nc(C)c(C(=O)Nc3ccc(C)cc3C)c(-c3ccc(NC(C)=O)cc3)c2c1N (stereo not drawn) ?
Sm TGR inh: 0%

What do the screens show for `CC1Oc2ccccc2N(CC(=O)N2CCCC2)C1=O` (stereo not drawn)?
SARS PLP yeast: 3%; Sm TGR inh: 8%; Pf growth 48h: 0%; Pf growth 96h: 4.7µM*
